# Results filed as inconclusive are left out. Values without a mark were called inactive. This is one part of the list. A call without a number means that no potency is given here. Active and inactive are the calls of the source. The call rests on the fitted dose curve; in most records, active means well fitted curve in the direction sought with a large enough effect; inconclusive means small, poorly fitted or top-dose-only effect, or another doubt; inactive means no such curve, though single readings can be large; an effect the other way counts as inactive or inconclusive.
# What was measured:
# [1] = target: Tumor susceptibility gene 101 protein (Homo sapiens) (UniProt Q99816); experiment: qHTS Assay for Iinhibitors of HIV-1 Budding by Blocking the Interaction of PTAP/TSG101: Hit Validation (AID 651600); further: nearly all actives have a fitted effect of over 70% in size; further: potency means the concentration at half of the fitted maximal effect
# Chain of Tumor susceptibility gene 101 protein (Homo sapiens) (Q99816 whole entry, looked up, the tested form may be a part): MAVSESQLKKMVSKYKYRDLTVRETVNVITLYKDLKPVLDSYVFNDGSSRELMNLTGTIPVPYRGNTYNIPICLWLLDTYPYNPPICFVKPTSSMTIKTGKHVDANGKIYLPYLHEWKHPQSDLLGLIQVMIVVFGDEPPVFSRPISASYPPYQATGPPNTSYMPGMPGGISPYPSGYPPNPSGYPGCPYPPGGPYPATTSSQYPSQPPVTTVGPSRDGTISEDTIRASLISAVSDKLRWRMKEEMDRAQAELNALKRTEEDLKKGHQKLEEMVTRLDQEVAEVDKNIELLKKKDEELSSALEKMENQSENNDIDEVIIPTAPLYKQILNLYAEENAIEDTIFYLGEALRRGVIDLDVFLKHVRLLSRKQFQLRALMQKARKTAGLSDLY
# In short: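 Tsg101 binding domain 10 uM + FITC-PTAP peptide 50 nM (final), 10 mM HEPES pH 7.5/0.15 M NaCl/0.01% Tween 20/3 mM EDTA/0.1 mM TCEP; 20 min RT; FP read, FITC filters.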
# [2] = target: Rap guanine nucleotide exchange factor 3 (Homo sapiens) (UniProt O95398); experiment: Confirmatory qHTS for antagonist of cAMP-regulated guanine nucleotide exchange factor 3 (EPAC1) (AID 1645880); conditions: EPAC1 Rap1B-BODIPY-GDP exchange, fluorescence; activity, negative = inhibition: at 115 µM (top of the series); further: nearly all actives have a fitted effect of over 55% in size; further: potency means the concentration at half of the fitted maximal effect
# Chain of Rap guanine nucleotide exchange factor 3 (Homo sapiens) (O95398 whole entry, looked up): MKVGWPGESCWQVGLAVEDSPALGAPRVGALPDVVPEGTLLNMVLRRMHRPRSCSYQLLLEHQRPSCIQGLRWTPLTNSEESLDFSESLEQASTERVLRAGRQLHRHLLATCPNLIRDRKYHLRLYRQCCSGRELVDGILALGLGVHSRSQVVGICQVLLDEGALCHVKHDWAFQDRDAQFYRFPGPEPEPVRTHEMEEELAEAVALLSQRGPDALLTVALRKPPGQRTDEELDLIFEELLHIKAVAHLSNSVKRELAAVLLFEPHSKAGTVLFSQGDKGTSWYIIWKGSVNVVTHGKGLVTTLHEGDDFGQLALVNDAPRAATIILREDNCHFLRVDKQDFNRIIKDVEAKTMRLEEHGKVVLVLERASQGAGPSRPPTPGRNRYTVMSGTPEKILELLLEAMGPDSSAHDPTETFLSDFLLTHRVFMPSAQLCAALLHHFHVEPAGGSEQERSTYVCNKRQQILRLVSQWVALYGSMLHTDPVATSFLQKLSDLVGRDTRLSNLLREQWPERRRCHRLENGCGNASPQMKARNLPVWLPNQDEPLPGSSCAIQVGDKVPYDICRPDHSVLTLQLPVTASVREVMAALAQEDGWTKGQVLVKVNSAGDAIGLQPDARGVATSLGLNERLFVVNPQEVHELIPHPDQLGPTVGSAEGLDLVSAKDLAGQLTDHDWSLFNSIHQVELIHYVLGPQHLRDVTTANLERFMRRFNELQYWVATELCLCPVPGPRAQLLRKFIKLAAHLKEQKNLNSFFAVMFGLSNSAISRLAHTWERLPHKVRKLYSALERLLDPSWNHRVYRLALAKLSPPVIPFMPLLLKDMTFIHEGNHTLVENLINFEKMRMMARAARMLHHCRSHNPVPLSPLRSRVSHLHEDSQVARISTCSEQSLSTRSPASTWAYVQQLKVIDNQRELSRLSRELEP
# In short: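 Released BODIPY-GDP fluoresces less than Rap1-bound BODIPY-GDP; the signal is followed at 480/540 nm at 5-min intervals over 30 min, after 5 min at room temperature. Reactions contain 100 nM EPAC1, 250 nM RAP1B-BODIPY-GDP and 50 uM GDP; results are normalized to ATA and DMSO.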
# [3] = target: Rap guanine nucleotide exchange factor 4 (Homo sapiens) (UniProt Q8WZA2); experiment: Confirmatory qHTS for agonist of cAMP-regulated guanine nucleotide exchange factor 4 (EPAC2) (AID 1645884);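 further: nucleotide exchange releases bodipy-GDP from Rap1 and this lowers its fluorescence; nearly all actives have a fitted effect of over 65% in size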; further: potency means the concentration at half of the fitted maximal effect
# Chain of Rap guanine nucleotide exchange factor 4 (Homo sapiens) (Q8WZA2 whole entry, looked up): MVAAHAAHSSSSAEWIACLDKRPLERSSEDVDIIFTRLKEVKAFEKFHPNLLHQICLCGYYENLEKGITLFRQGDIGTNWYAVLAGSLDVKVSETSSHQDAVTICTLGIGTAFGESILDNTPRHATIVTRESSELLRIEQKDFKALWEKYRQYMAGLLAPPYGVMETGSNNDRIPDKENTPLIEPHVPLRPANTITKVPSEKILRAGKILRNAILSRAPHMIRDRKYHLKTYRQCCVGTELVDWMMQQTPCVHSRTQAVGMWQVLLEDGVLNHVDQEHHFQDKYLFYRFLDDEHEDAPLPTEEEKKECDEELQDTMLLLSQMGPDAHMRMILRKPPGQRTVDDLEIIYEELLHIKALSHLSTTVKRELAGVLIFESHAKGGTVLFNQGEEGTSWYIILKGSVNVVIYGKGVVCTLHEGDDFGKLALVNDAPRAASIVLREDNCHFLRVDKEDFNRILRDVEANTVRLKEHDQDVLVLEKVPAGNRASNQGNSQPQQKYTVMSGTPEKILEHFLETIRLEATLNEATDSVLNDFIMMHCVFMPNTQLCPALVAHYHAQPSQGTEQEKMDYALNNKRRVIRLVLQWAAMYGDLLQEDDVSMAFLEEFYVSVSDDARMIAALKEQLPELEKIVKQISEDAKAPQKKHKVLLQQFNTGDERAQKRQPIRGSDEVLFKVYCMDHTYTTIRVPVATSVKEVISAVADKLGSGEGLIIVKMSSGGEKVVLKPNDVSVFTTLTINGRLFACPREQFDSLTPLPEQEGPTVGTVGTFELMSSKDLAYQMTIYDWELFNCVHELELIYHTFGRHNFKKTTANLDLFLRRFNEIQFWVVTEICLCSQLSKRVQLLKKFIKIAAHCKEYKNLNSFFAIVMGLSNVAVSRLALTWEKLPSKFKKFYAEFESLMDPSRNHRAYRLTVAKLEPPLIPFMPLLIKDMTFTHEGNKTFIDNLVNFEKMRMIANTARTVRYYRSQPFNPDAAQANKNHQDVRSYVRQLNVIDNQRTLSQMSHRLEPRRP
# [4] = target: Rap guanine nucleotide exchange factor 4 (Homo sapiens) (UniProt Q8WZA2); experiment: Confirmatory qHTS for antagonist of cAMP-regulated guanine nucleotide exchange factor 4 (EPAC2) (AID 1645885); further: nearly all actives have a fitted effect of over 25% in size; further: potency means the concentration at half of the fitted maximal effect
# [5] = target: Rap guanine nucleotide exchange factor 3 (Homo sapiens) (UniProt O95398); experiment: Counterscreen qHTS for antagonist of cAMP-regulated guanine nucleotide exchange factor 3 (EPAC1) (AID 1645888)
# In short: (§1)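 Rap1B–BODIPY-GDP (250 nM) with 50 uM GDP; compounds pin-transferred to 9.74 nM–152 uM final (activator) or from 7.32 nM upwards (inhibitor). Fluorescence Ex/Em 480/540 nm read at 5 and 30 min, then after adding cAMP or buffer, at room temperature.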
# [6] = target: Rap guanine nucleotide exchange factor 3 (Homo sapiens) (UniProt O95398); experiment: Counterscreen qHTS for agonist of cAMP-regulated guanine nucleotide exchange factor 3 (EPAC1) (AID 1645889); further: nearly all actives have a fitted effect of over 40% in size; further: potency means the concentration at half of the fitted maximal effect
# In short: as §1
# [7] = Counterscreen for APE1 Inhibitors: Fluorescent Dye Displacement Assay (AID 2564);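 further: loss of thiazole orange fluorescence as the dye is displaced from duplex DNA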
# In short: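 Endpoint fluorescence read at 480 nm excitation / 540 nm emission; DNA-binding compounds lower signal by displacing 250 nM Thiazole Orange from 50 nM dsDNA containing a tetrahydrofuran abasic site, Tris-HCl pH7.5 buffer with NaCl and MgCl2.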
# [8] = target: Endonuclease 4 (Escherichia coli (strain K12)) (UniProt P0A6C1); experiment: Counterscreen for APE1 Inhibitors: qHTS Assay for Inhibitors of Endonuclease IV (AID 2565)
# In short: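 Read-out: fluorescence rise (ex 525/em 598 nm) from incision of a TAMRA/BHQ-2 double-stranded THF abasic-site substrate (50 nM), measured kinetically; third-minus-first read difference gave reaction progress. Enzyme 2 nM.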
# [9] = target: DNA repair nuclease/redox regulator APEX1 (Homo sapiens) (UniProt P27695); experiment: Confirmation qHTS Assay for Inhibitors of the Human Apurinic/apyrimidinic Endonuclease 1 (APE1) (AID 2572); conditions: purified APE1, fluorogenic abasic-site DNA cleavage; further: potency means the concentration at half of the fitted maximal effect; nearly all actives have a fitted effect of over 30% in size
# Chain of DNA repair nuclease/redox regulator APEX1 (Homo sapiens) (P27695 whole entry, looked up): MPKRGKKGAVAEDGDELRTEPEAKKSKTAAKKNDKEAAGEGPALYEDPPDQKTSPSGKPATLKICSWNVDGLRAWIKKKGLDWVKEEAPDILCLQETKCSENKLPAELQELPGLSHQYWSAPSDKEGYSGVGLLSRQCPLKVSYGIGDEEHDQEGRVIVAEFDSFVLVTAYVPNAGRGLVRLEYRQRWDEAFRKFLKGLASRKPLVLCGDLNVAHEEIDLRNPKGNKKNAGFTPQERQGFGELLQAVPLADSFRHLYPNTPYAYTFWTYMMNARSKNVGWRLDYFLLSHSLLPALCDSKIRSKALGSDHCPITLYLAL
# In short: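 APE1 preincubated 15 min RT with compound; 50 nM TAMRA/BHQ-2 THF-abasic duplex added; kinetic fluorescence, 3 reads at 60 s intervals, Ex 525/Em 598; progress = read 3 minus read 1.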
# [10] = target: DNA repair nuclease/redox regulator APEX1 (Homo sapiens) (UniProt P27695); experiment: qHTS FP-Based Assay for Inhibitors of the Human Apurinic/apyrimidinic Endonuclease 1 (APE1) (AID 2573)
smiles,measurement,setting,value
CCN1CCc2c(sc(NC(=O)CSc3ccccc3)c2-c2nc3ccccc3s2)C1,Potency,[1],inactive
same,Potency,[2],inactive
same,Potency,[3],inactive
same,Potency,[4],3.79 µM (active)
same,Potency,[5],inactive
Cc1ccc[n+](-c2nc([O-])sc2C=O)c1,Potency,[1],4.61 µM (active)
same,Potency,[2],inactive
same,Potency,[3],100 µM (active)
same,Potency,[4],inactive
same,Potency,[5],inactive
same,Potency,[6],39.8 µM (active)
O=S1(=O)C=C(Oc2ccc3ccccc3c2)c2ccccc21,Potency,[2],inactive
same,activation,[3],"-2.76% [at 17.1 µM, percent relative to cAMP agonist control]"
same,"activity change, negative = inhibition",[5],21.2% [at 30.8 µM]
COc1ccc(C(C#N)=Cc2ccccc2OC)cc1,Potency,[2],inactive
same,activation,[3],"-1.43% [at 17.1 µM, percent relative to cAMP agonist control]"
same,"activity change, negative = inhibition",[5],-8.61% [at 30.8 µM]
Nc1ccc2c3c(cccc13)C(=O)N(c1ccccc1)C2=O,Potency,[1],3.66 µM (active)
same,Potency,[2],inactive
same,Potency,[3],100 µM (active)
same,Potency,[4],inactive
Cc1ccccc1C(=O)Nc1ccc(C(=O)OCc2cc(=O)n3c4c(sc3n2)CCCC4)cc1,Potency,[2],inactive
same,Potency,[3],inactive
same,Potency,[4],inactive
same,Potency,[6],inactive
COc1ccc(/C=C2\C(=O)NC(=O)c3ccccc32)cc1OC,Potency,[2],inactive
same,Potency,[3],inactive
same,Potency,[5],inactive
CCN(CC)c1ccc2cc(S(=O)(=O)c3ccc(Cl)cc3)c(=O)oc2c1,Potency,[1],18.3 µM (active)
same,Potency,[2],inactive
same,Potency,[3],100 µM (active)
same,Potency,[4],42.6 µM (active)
same,Potency,[5],inactive
N#Cc1c(-c2cccs2)nc(SCC(=O)c2ccc(Br)cc2)[nH]c1=O,outcome,[7],inactive
same,outcome,[8],inactive
same,Potency,[9],15.8 µM (active)
same,outcome,[10],inactive
same,Potency,[2],22.4 µM (active)
same,activation,[3],"8.4% [at 17.1 µM, percent relative to cAMP agonist control]"
same,Potency,[4],inactive
same,activation,[6],12.5% [at 30.8 µM]
Cn1nc(-c2ccccc2)c2nc3ccccc3nc21,Potency,[1],16.3 µM (active)
same,Potency,[2],inactive
same,Potency,[3],100 µM (active)
same,Potency,[4],75.7 µM (active)
same,Potency,[5],inactive
same,Potency,[6],inactive
Cc1ccc2oc(=O)c(/C=C(\O)c3ccccc3)nc2c1,Potency,[1],inactive
same,Potency,[2],inactive
same,activation,[3],"10.1% [at 17.1 µM, percent relative to cAMP agonist control]"
same,Potency,[4],inactive
same,"activity change, negative = inhibition",[5],0.517% [at 30.8 µM]
same,activation,[6],12.5% [at 30.8 µM]
Cc1ccc2oc(=O)n(Cc3ccccc3)c2c1,Potency,[2],inactive
same,activation,[3],"5.26% [at 17.1 µM, percent relative to cAMP agonist control]"
same,"activity change, negative = inhibition",[5],1.72% [at 30.8 µM]
COc1ccccc1NC(=O)/C(C#N)=C/c1cc([N+](=O)[O-])ccc1N1CCCC1,Potency,[1],14.6 µM (active)
same,Potency,[2],inactive
same,Potency,[3],112 µM (active)
same,Potency,[4],75.7 µM (active)
same,Potency,[5],inactive
